According to PubChem BioAssay (NCI):
About 83,000 compounds went through this panel and 20% of them were active in at least one assay; those are over-represented in the sample as a whole.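 Cell lines were cultured in 96-well plates, exposed to a single compound concentration, and assessed for percent growth 48 hours later.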 Values without a mark were called inactive. Activity calls are given as the source filed them. Rule for the calls: active = growth percent below 10; inactive = the rest.

What follows are compounds tested on BT-549 breast (assay: NCI-60 one-dose screen, 48 h (100 = growth as untreated, 0 = no growth, -100 = all killed)). Details: 10 µM unless noted.

First: COc1ccc(C2=Nc3c(N)ncnc3NC(c3cccc(Nc4ccnc5cc(C(F)(F)F)ccc45)c3)C2)cc1 (stereo not given)
Second: CN(C)c1ccc(-c2cc(-c3ccc(Nc4nc(Nc5ccc(Cl)cc5)nc(Nc5ccc(Cl)cc5)n4)cc3)nc(N)c2C#N)cc1
The growth of the first is lower: 80.7% for the first, 95.6% for the second.

Going from Clc1ccc(-c2cn3ccsc3n2)c(Cl)c1Cl to Clc1nccc2c(-c3csc(-c4c[nH]c5ccccc45)n3)c[nH]c12, the growth falls from 86.3% to 65.7%.

Going from CCSC1=CC(=O)c2ccccc2C1=O to C=CCOC(=O)C1=C(C)NC(=O)NC1c1c(Cl)n(C)c2ccccc12 (stereo not given), the growth rises from 91.4% to 99.1%.

Going from Fc1ccc2c(c1)c(-c1nc(-c3c[nH]c4ncccc34)cs1)cn2CCCN1CCOCC1 to COc1ccc2c(c1)c(-c1nonc1-c1cn(C)c3ccc(OC)cc13)cn2C, the growth falls from 69.5% to 45.7%.

First: CCCCCCC(CCCC)COC(=O)c1ccc(Cl)cc1 (stereo not given)
Second: CC/C=C1/C(=O)C=C[C@@H]1C/C=C\CCCC(=O)OC
The growth of the first is higher: 107% for the first, 16.6% for the second.

Going from Cc1ccc2nc(Cl)c(Cn3nnnc3SCc3ccccc3)cc2c1 to CCOC(=O)Cn1c(=O)c2c3ccccc3n(C)c2n2nnc(-c3ccccc3)c12, the growth rises from 92.3% to 104%.

Going from O=C(O)c1cn(C2CC2)c2cc(N3CCN(C(=O)N/N=C/c4ccccc4)CC3)c(F)cc2c1=O to Cc1nn(-c2ccccc2)c(N2CCCCC2)c1/C=N/NC(=O)Cn1c(=O)sc2ccccc21, the growth falls from 92.6% to 79.9%.

Compared with CC12CCC(/C(=C/NNc3ccc([N+](=O)[O-])cc3[N+](=O)[O-])C1=O)C2(C)C (stereo not given), COP(=O)(OC)c1nnn(-c2cccc([N+](=O)[O-])c2)c1C is higher in growth: 69.4% for the first, 105% for the second.

Going from COc1cc(C#Cc2ccc(=O)oc2C#Cc2ccccc2)cc(OC)c1OC to COc1cc(C(=O)c2c(-c3ccccc3)oc3c(OC)cccc23)cc(OC)c1O, the growth falls from 57.6% to 11.7%.

Compared with COc1ccc(C/C(C)=C(/c2ccc(OCCN3CCCCCC3)cc2)c2ccc(OC(=O)NCc3ccccc3)cc2)cc1, Cc1ccc(C(=O)c2ccc(CC(=O)N/N=C/c3ccc(O)cc3O)n2C)cc1 is lower in growth: 100% for the first, 50.8% for the second.

First: Cc1c2cc[nH]c(=O)c2c(C)c2c1[nH]c1ccc(OC(=O)c3ccccc3)cc12
Second: CC(/C=C1\SC(=S)N(CC(=O)NC(Cc2c[nH]c3ccccc23)C(=O)O)C1=O)=C\c1ccccc1 (stereo not given)
The growth of the first is lower: 40.8% for the first, 105% for the second.

Compared with Cc1cccc(-n2c(C)nc3ccc(N4CCCNC4=O)cc3c2=O)c1, NC(=S)N/N=C/c1cn(-c2ccccc2)nc1-c1cc2ccccc2oc1=O is lower in growth: 108% for the first, 42.5% for the second.

First: CC(C)[C@@]12C[C@@H](OC(=O)COC(=O)c3ccccc3)[C@@](C)(O1)[C@@H]1CC[C@@H](C)[C@H]1[C@@H]2OC(=O)/C=C/c1ccccc1
Second: O=C(CCCCCCN1CC(=O)N2[C@@H](C3CCCCC3)c3[nH]c4ccccc4c3C[C@H]2C1=O)NO
The growth of the first is lower: 22.9% for the first, 80.6% for the second.

First: O=C(Cn1nnc2ccccc21)Nc1ccc(-c2nc3ccccc3s2)cc1
Second: COc1ccc(C2=CN3CC=CCC3CC2=O)cc1 (stereo not given)
The growth of the first is lower: 86.5% for the first, 90.7% for the second.

Compared with O=C1NC(=C(Cl)Cl)/C(=N/S(=O)(=O)N2CCCCC2)N1, CCN1C(=O)N(CC)C2C1NN=C1SCC(=O)N12 (stereo not given) is higher in growth: 63.6% for the first, 102% for the second.

Compound S=c1[nH]c2cc(Cl)ccc2o1 has a growth of 99.8%.

In the case of C[Se]C(=O)CC1=C2C=C(F)C=CC2/C(=C\c2ccc(S(C)=O)cc2)C1C (stereo not given), the growth is reported as -89.8% (active).
COc1cc(N2C(=O)[C@H](c3ccccc3)C2c2ccc(SC)cc2)cc(OC)c1OC (stereo not given in full) was tested, and the growth was -6.28% (active).
In the case of Cc1ccc(/C=C2\CN(C(=O)C(Cl)Cl)C/C(=C\c3ccc(C)cc3)C2=O)cc1, the growth is reported as -15.3% (active).
In the case of C#CCOc1cccc(-c2ncc3cc(NC(=O)CCl)ccc3n2)c1, the growth is reported as -49.3% (active).
For COc1cc(C(=O)/C=C/c2c(-c3cccs3)nc3ccccn23)cc(OC)c1OC, the growth was -16.9% (active).
CC(=O)c1c(Nc2ccc(F)c(F)c2F)[nH]c2c(F)cc(F)cc2c1=O was tested, and the growth was 2.13% (active).
With CCN(CC)c1ccc(/C=N/NC(=O)c2ccc(Nc3ccnc(C(F)(F)F)c3)cc2)c(O)c1 the growth was -2.72% (active).
COc1ncc2cc1NS(=O)(=O)c1cccc(c1)C(=O)NCC1=CC=C(S1)c1ncnc3c1SC2=C3C was tested, and the growth was -52.7% (active).
In the case of Cc1ccc(N=Nc2c(N)nn(-c3ccccc3)c2N)cc1, the growth is reported as -3.98% (active).

What follows are compounds tested on MDA-MB-435 melanoma in the same assay as above. Details: 10 µM unless noted.

Compared with COc1ccc(C2=Nc3c(N)ncnc3NC(c3cccc(Nc4ccnc5cc(C(F)(F)F)ccc45)c3)C2)cc1 (stereo not given), CCN(CC)c1ccc(/C=N/NC(=O)c2ccc(Nc3ccnc(C(F)(F)F)c3)cc2)c(O)c1 is lower in growth: 19.1% for the first, 17.5% for the second.

First: Clc1ccc(-c2cn3ccsc3n2)c(Cl)c1Cl
Second: Clc1nccc2c(-c3csc(-c4c[nH]c5ccccc45)n3)c[nH]c12
The growth of the first is higher: 96.6% for the first, 53.9% for the second.

First: CCSC1=CC(=O)c2ccccc2C1=O
Second: C=CCOC(=O)C1=C(C)NC(=O)NC1c1c(Cl)n(C)c2ccccc12 (stereo not given)
The growth of the first is lower: 80.2% for the first, 103% for the second.

Going from CCCCCCC(CCCC)COC(=O)c1ccc(Cl)cc1 (stereo not given) to O=C(CCCCCCN1CC(=O)N2[C@@H](C3CCCCC3)c3[nH]c4ccccc4c3C[C@H]2C1=O)NO, the growth falls from 107% to 60.6%.

Compared with Cc1ccc2nc(Cl)c(Cn3nnnc3SCc3ccccc3)cc2c1, CCOC(=O)Cn1c(=O)c2c3ccccc3n(C)c2n2nnc(-c3ccccc3)c12 is lower in growth: 103% for the first, 99.1% for the second.

Going from O=C(O)c1cn(C2CC2)c2cc(N3CCN(C(=O)N/N=C/c4ccccc4)CC3)c(F)cc2c1=O to Cc1nn(-c2ccccc2)c(N2CCCCC2)c1/C=N/NC(=O)Cn1c(=O)sc2ccccc21, the growth falls from 106% to 87.9%.

Going from CC12CCC(/C(=C/NNc3ccc([N+](=O)[O-])cc3[N+](=O)[O-])C1=O)C2(C)C (stereo not given) to COP(=O)(OC)c1nnn(-c2cccc([N+](=O)[O-])c2)c1C, the growth rises from 70.5% to 108%.

First: COc1cc(C#Cc2ccc(=O)oc2C#Cc2ccccc2)cc(OC)c1OC
Second: COc1cc(C(=O)/C=C/c2c(-c3cccs3)nc3ccccn23)cc(OC)c1OC
The growth of the first is higher: 96% for the first, 11% for the second.

First: COc1ccc(C/C(C)=C(/c2ccc(OCCN3CCCCCC3)cc2)c2ccc(OC(=O)NCc3ccccc3)cc2)cc1
Second: Cc1ccc(C(=O)c2ccc(CC(=O)N/N=C/c3ccc(O)cc3O)n2C)cc1
The growth of the first is higher: 95.3% for the first, 63.1% for the second.

Going from Cc1c2cc[nH]c(=O)c2c(C)c2c1[nH]c1ccc(OC(=O)c3ccccc3)cc12 to CC(/C=C1\SC(=S)N(CC(=O)NC(Cc2c[nH]c3ccccc23)C(=O)O)C1=O)=C\c1ccccc1 (stereo not given), the growth rises from 28% to 104%.

Compared with Cc1cccc(-n2c(C)nc3ccc(N4CCCNC4=O)cc3c2=O)c1, COc1ccc(C2=CN3CC=CCC3CC2=O)cc1 (stereo not given) is higher in growth: 104% for the first, 106% for the second.

Going from CC(C)[C@@]12C[C@@H](OC(=O)COC(=O)c3ccccc3)[C@@](C)(O1)[C@@H]1CC[C@@H](C)[C@H]1[C@@H]2OC(=O)/C=C/c1ccccc1 to O=C(Cn1nnc2ccccc21)Nc1ccc(-c2nc3ccccc3s2)cc1, the growth falls from 99.8% to 95.9%.

First: O=C1NC(=C(Cl)Cl)/C(=N/S(=O)(=O)N2CCCCC2)N1
Second: CCN1C(=O)N(CC)C2C1NN=C1SCC(=O)N12 (stereo not given)
The growth of the first is lower: 47.6% for the first, 99.1% for the second.

Going from S=c1[nH]c2cc(Cl)ccc2o1 to CN(C)c1ccc(-c2cc(-c3ccc(Nc4nc(Nc5ccc(Cl)cc5)nc(Nc5ccc(Cl)cc5)n4)cc3)nc(N)c2C#N)cc1, the growth falls from 96.5% to 84%.

Fc1ccc2c(c1)c(-c1nc(-c3c[nH]c4ncccc34)cs1)cn2CCCN1CCOCC1 was tested, and the growth was -17.1% (active).
In the case of C[Se]C(=O)CC1=C2C=C(F)C=CC2/C(=C\c2ccc(S(C)=O)cc2)C1C (stereo not given), the growth is reported as -25.9% (active).
COc1cc(N2C(=O)[C@H](c3ccccc3)C2c2ccc(SC)cc2)cc(OC)c1OC (stereo not given in full) was tested, and the growth was -23.7% (active).
Cc1ccc(/C=C2\CN(C(=O)C(Cl)Cl)C/C(=C\c3ccc(C)cc3)C2=O)cc1 was tested, and the growth was -75.1% (active).
For C#CCOc1cccc(-c2ncc3cc(NC(=O)CCl)ccc3n2)c1, the growth was 2.74% (active).
With COc1ccc2c(c1)c(-c1nonc1-c1cn(C)c3ccc(OC)cc13)cn2C the growth was -25.4% (active).
CC(=O)c1c(Nc2ccc(F)c(F)c2F)[nH]c2c(F)cc(F)cc2c1=O was tested, and the growth was -14.4% (active).
For CC/C=C1/C(=O)C=C[C@@H]1C/C=C\CCCC(=O)OC, the growth was 4.2% (active).
In the case of COc1cc(C(=O)c2c(-c3ccccc3)oc3c(OC)cccc23)cc(OC)c1O, the growth is reported as -30.4% (active).
With NC(=S)N/N=C/c1cn(-c2ccccc2)nc1-c1cc2ccccc2oc1=O the growth was -47.5% (active).
For COc1ncc2cc1NS(=O)(=O)c1cccc(c1)C(=O)NCC1=CC=C(S1)c1ncnc3c1SC2=C3C, the growth was -28.6% (active).
With Cc1ccc(N=Nc2c(N)nn(-c3ccccc3)c2N)cc1 the growth was -52.1% (active).
